From the supplement of paper PMC10849652
The full data set covers some 7,900 targets. This sample favours those with a hit. About 0.6% of all pairs of compound and target were hits.

Assays:
Assay in all cases: log2 fold change, soluble protein after heating vs DMSO (PISA); higher = thermal stabilisation; K562 cells, 10 uM, 30 min; active = over 0.2 and 3.5 SD of the protein, either way, in both replicates (recomputed)
erlotinib = compound: C#Cc1cccc(Nc2ncnc3cc(OCCOC)c(OCCOC)cc23)c1 [erlotinib]
Outline: (§1)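 K562 cells at 2×10^6 cells/mL were exposed to 10 μM compound for 30 min, then aliquots were heated for 3 min across 48°C-58°C, pooled, and extracted in PBS containing 0.5% NP-40 at 4°C. The supernatant after 21,000xg for 90 min was taken as soluble protein and measured by TMTpro 16plex LC-MS/MS with channel sums equalised. Thermal stability is reported relative to control samples, with values from duplicates. Fold changes are given on a log2 scale.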

[1] = compound: C/C(=N\NC(=O)C1=CC(=CC=C1)S(=O)(=O)N2CCOCC2)/C3=C(C=CC(=C3)Cl)O
Outline: as §1

[2] = compound: C1=CC(=C(C=C1Cl)C2=NC3=NC=CN=C3C(=N2)NC4=CC=NC=C4)F
Outline: as §1

[3] = compound: C1=CC(=CC=C1C2=NC3=C(N2)C=C(C=C3)C(=O)N)OC4=CC=C(C=C4)Cl
Outline: as §1

[4] = compound: C1=CC2=C(C=CC(=C2)/C=C\3/C(=O)NC(=NCC4=CC=CS4)S3)N=C1
Outline: as §1

[5] = compound: C1=CC2=NC=CN=C2C=C1/C=C/3\C(=O)NC(=O)S3
Outline: as §1

[6] = compound: C1=CC=C(C=C1)C2=NC(=C(N2)C3=CC=NC=C3)C4=CC(=C(C=C4)Cl)O
Outline: as §1

[7] = compound: C1=CC=C2C(=C1)C3=NNC4=CC=CC(=C43)C2=O
Outline: as §1

[8] = compound: C1CCN(C1)C(=O)NC2=CC=CC(=C2)NC3=NC=C(C(=N3)NCCC4=CN=CN4)Br
Outline: as §1

[9] = compound: C1CN(CCC1(CC2=CC=C(C=C2)Cl)N)C3=NC=NC4=C3C=CN4
Outline: as §1

Measured: log2 fold change

PNN (UniProt Q9H307)
UniProt Q9H307, sequence (Q9H307 whole entry, looked up): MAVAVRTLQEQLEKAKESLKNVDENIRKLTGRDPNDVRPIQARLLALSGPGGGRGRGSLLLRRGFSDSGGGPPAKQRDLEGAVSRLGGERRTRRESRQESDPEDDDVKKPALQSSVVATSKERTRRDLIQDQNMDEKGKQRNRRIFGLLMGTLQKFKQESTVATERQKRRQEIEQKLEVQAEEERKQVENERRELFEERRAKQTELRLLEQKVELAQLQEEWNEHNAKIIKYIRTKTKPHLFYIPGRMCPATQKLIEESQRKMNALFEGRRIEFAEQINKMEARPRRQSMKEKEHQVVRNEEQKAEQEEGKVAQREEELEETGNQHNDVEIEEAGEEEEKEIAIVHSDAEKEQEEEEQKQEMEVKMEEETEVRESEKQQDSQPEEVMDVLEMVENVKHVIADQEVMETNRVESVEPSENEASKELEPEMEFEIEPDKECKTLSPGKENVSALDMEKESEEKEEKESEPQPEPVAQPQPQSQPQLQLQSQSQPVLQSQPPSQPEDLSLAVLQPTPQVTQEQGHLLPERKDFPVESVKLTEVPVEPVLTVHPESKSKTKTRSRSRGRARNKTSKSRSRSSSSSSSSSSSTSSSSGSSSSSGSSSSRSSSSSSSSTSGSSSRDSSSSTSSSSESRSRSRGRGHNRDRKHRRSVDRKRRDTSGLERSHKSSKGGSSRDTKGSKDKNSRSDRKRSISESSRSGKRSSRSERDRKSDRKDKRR
inactive: erlotinib 0.007 | [1] -0.001 | [2] 0.032 | [3] 0.024 | [4] 0.025 | [5] 0.085 | [6] -0.107 | [7] -0.11

PPT2 isoform 3 (UniProt Q9UMR5)
inactive: erlotinib 0 | [1] 0.056 | [2] 0.033 | [3] -0.001 | [4] -0.026 | [5] -0.02 | [6] 0.038 | [7] 0.039 | [8] -0.012 | [9] 0.031

PLBD2 (UniProt Q8NHP8)
UniProt Q8NHP8, sequence (Q8NHP8 whole entry, looked up): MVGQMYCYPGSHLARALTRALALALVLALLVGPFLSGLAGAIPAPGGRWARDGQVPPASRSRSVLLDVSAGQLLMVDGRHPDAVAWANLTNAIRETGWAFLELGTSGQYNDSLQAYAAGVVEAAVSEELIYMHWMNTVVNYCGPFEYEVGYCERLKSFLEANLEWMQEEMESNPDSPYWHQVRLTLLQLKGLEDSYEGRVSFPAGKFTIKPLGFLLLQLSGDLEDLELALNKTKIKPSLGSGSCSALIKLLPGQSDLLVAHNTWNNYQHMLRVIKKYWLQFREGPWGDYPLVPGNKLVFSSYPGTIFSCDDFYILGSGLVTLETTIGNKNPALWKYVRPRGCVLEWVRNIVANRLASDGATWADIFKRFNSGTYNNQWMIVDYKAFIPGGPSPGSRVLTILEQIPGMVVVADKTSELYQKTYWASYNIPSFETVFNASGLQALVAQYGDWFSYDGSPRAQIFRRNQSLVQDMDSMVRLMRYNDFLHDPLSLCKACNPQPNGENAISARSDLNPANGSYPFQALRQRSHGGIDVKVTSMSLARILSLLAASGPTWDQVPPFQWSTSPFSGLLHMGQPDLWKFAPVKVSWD
inactive: erlotinib -0.022 | [1] -0.048 | [2] 0.026 | [3] 0.01 | [4] 0.009 | [5] 0.037 | [6] 0.01 | [7] -0.02 | [8] -0.018 | [9] 0.018

PSMD9 (UniProt O00233)
UniProt O00233, sequence (O00233 whole entry, looked up): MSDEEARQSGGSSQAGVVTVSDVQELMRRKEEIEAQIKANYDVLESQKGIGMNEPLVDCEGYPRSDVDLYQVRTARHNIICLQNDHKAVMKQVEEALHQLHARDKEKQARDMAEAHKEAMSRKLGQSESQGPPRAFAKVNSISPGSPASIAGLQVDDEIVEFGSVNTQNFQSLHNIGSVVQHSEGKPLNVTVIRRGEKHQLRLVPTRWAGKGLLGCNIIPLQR
inactive: erlotinib 0.015 | [1] 0.015 | [2] 0.022 | [3] -0.012 | [4] -0.068 | [5] 0.041 | [6] 0.006 | [7] 0.008 | [8] 0.009 | [9] 0.03

PRPF4B (UniProt Q13523)
inactive: erlotinib 0.002 | [1] 0.044 | [2] -0.213 | [3] 0.074 | [4] -0.046 | [5] -0.064 | [6] -0.14 | [7] -0.12 | [8] -0.103 | [9] -0.113

PSMC5 (UniProt P62195)
inactive: erlotinib -0.116 | [1] -0.044 | [2] -0.029 | [3] 0.021 | [4] -0.022 | [5] -0.03 | [6] -0.007 | [7] 0.019 | [8] 0.021 | [9] -0.032

PPP2R5E (UniProt Q16537)
inactive: erlotinib 0.017 | [1] 0.096 | [2] 0.005 | [3] -0.061 | [4] -0.007 | [5] 0 | [6] 0.075 | [7] 0.054 | [8] -0.013 | [9] 0.056

PTP4A1 (UniProt Q93096)
UniProt Q93096, sequence (Q93096 whole entry, looked up): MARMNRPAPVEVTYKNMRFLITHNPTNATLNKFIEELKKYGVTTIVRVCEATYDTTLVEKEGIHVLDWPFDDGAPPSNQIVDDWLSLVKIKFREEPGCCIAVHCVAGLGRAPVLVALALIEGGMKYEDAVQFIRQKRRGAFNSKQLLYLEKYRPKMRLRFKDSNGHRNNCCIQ
inactive: erlotinib 0.053 | [1] 0.083 | [2] 0.134 | [3] 0.037 | [4] -0.042 | [5] 0.038 | [6] 0.062 | [7] 0.027 | [8] -0.096 | [9] -0.127

PDE12 (UniProt Q6L8Q7)
inactive: erlotinib -0.023 | [1] 0.018 | [2] 0.052 | [3] 0.027 | [4] 0.001 | [5] -0.008 | [6] -0.015 | [7] 0.054 | [8] -0.04 | [9] 0.026

PRIM2 (UniProt P49643)
inactive: erlotinib 0.004 | [1] 0.038 | [2] 0.018 | [3] 0.015 | [4] 0.061 | [5] 0.009 | [6] 0.035 | [7] 0.035 | [8] -0.023 | [9] -0.071

PIK3R1 (UniProt P27986)
inactive: erlotinib 0.01 | [1] 0.033 | [2] 0.025 | [3] 0.048 | [4] 0.036 | [5] 0.14 | [6] -0.022 | [7] -0.027 | [8] -0.024 | [9] 0.05

QKI (UniProt Q96PU8)
UniProt Q96PU8, sequence (Q96PU8 whole entry, looked up): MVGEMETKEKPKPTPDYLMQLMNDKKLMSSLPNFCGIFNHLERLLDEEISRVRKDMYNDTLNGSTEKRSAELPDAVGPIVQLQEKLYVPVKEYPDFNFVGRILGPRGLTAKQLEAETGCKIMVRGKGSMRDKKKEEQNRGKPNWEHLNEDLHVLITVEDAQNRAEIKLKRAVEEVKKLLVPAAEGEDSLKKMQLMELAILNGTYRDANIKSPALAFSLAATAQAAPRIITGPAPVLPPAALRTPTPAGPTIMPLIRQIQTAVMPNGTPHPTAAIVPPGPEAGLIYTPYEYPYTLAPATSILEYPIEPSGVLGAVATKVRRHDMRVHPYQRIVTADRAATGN
inactive: erlotinib -0.011 | [1] 0.051 | [2] -0.008 | [3] 0.003 | [4] 0.028 | [5] 0.007 | [6] -0.002 | [7] -0.032 | [8] -0.025 | [9] -0.007

PIGG (UniProt Q5H8A4)
inactive: erlotinib -0.002 | [1] 0.016 | [2] -0.009 | [3] 0.027 | [4] 0.023 | [5] 0.014 | [6] -0.013 | [7] -0.003 | [8] -0.016 | [9] 0.067

PHF5A (UniProt Q7RTV0)
UniProt Q7RTV0, sequence (Q7RTV0 whole entry, looked up): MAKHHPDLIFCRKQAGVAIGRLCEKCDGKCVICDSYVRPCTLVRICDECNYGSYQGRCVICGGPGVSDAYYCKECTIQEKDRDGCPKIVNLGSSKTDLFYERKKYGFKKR
inactive: erlotinib 0.008 | [1] -0.005 | [2] 0.03 | [3] -0.034 | [4] -0.049 | [5] 0.017 | [6] -0.03 | [7] -0.05 | [8] -0.02 | [9] 0.022

PDE4DIP isoform 4 (UniProt Q5VU43)
inactive: erlotinib 0.027 | [1] -0.002 | [2] 0.186 | [3] 0.01 | [4] 0.089 | [5] -0.043 | [6] -0.059 | [7] -0.02 | [8] -0.037 | [9] -0.061

PLIN2 (UniProt Q99541)
inactive: erlotinib 0.033 | [1] 0.028 | [2] 0.043 | [3] -0.038 | [4] 0.023 | [5] 0.101 | [6] 0 | [7] -0.089 | [8] 0.028 | [9] -0.068

PRG4 (UniProt Q92954)
inactive: erlotinib 0.002 | [1] -0.109 | [2] 0.011 | [3] -0.085 | [4] 0.15 | [5] 0.024 | [6] -0.139 | [7] -0.171 | [8] -0.143 | [9] 0.031

PELP1 (UniProt Q8IZL8)
inactive: erlotinib 0.082 | [1] 0.044 | [2] -0.035 | [3] 0.008 | [4] -0.032 | [5] -0.008 | [6] 0.007 | [7] -0.053 | [8] -0.041 | [9] 0.08

PPP1CA (UniProt P62136)
inactive: erlotinib 0.026 | [1] -0.002 | [2] -0.015 | [3] -0.006 | [4] 0.036 | [5] -0.005 | [6] 0.001 | [7] -0.03 | [8] -0.004 | [9] 0.009

PARL (UniProt Q9H300)
inactive: erlotinib -0.019 | [1] 0.015 | [2] 0.011 | [3] -0.011 | [4] 0.016 | [5] 0.044 | [6] 0.026 | [7] -0.012 | [8] 0.015 | [9] 0.017

PHKA2 (UniProt P46019)
UniProt P46019, sequence (P46019 whole entry, looked up): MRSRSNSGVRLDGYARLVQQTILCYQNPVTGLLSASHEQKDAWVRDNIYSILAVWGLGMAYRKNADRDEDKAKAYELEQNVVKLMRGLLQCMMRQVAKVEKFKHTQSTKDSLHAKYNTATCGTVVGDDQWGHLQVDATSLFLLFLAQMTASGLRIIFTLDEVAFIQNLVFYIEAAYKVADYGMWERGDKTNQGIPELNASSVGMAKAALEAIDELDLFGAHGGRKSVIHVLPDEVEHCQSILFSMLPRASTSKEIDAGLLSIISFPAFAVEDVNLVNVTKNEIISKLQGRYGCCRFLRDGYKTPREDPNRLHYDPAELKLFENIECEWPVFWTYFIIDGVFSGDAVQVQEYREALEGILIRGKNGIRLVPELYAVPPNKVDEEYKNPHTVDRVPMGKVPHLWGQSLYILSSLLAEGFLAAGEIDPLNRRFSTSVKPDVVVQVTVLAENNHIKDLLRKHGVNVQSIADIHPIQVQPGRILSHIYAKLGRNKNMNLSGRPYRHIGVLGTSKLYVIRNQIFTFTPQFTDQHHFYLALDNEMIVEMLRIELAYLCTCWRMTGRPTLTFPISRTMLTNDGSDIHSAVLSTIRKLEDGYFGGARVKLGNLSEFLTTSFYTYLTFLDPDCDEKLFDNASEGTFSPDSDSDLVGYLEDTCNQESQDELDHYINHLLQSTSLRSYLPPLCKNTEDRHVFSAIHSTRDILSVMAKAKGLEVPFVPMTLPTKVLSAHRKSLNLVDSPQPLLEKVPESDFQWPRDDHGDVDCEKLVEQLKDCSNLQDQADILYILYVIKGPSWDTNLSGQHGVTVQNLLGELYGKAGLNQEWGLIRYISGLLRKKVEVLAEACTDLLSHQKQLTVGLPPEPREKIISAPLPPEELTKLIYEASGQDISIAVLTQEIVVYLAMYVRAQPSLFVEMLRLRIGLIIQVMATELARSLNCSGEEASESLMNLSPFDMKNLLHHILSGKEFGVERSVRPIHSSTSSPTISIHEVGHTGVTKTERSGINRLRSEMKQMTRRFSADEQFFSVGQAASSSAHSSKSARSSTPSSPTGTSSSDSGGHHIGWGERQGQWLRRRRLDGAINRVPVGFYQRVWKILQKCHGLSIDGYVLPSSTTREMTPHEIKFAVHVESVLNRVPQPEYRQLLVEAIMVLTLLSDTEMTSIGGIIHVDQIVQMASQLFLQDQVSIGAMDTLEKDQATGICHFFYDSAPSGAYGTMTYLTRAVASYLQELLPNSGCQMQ
inactive: erlotinib -0.077 | [1] 0.029 | [2] 0.041 | [3] -0.008 | [4] -0.011 | [5] 0.041 | [6] -0.028 | [7] -0.026 | [8] 0.004 | [9] 0.004

POLA1 (UniProt P09884)
inactive: erlotinib 0.03 | [1] 0.038 | [2] 0.042 | [3] -0.023 | [4] -0.032 | [5] 0 | [6] -0.013 | [7] 0.021 | [8] 0.006 | [9] -0.022

PSMC4 (UniProt P43686)
inactive: erlotinib -0.05 | [1] -0.092 | [2] -0.052 | [3] -0.004 | [4] -0.023 | [5] -0.032 | [6] -0.011 | [7] 0.006 | [8] 0.04 | [9] -0.041

PDCD6IP (UniProt Q8WUM4)
inactive: erlotinib 0.162 | [1] 0.167 | [2] 0.045 | [3] -0.044 | [4] 0.122 | [5] 0.014 | [6] 0.031 | [7] 0.043 | [8] -0.095 | [9] -0.122

POLR2C (UniProt P19387)
inactive: erlotinib 0.05 | [1] 0.037 | [2] -0.006 | [3] -0.051 | [4] -0.038 | [5] -0.053 | [6] 0.172 | [7] 0.001 | [8] 0.117 | [9] 0

PMM1 (UniProt Q92871)
UniProt Q92871, sequence (Q92871 whole entry, looked up): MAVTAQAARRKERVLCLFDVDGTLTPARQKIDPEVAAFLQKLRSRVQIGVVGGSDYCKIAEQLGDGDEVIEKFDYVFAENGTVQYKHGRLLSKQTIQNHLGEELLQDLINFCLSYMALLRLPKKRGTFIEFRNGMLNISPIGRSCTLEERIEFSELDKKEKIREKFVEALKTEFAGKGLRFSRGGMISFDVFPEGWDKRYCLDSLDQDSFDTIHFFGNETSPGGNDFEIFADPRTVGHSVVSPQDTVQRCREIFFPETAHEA
inactive: erlotinib -0.021 | [1] -0.041 | [2] 0.004 | [3] 0.065 | [4] 0.1 | [5] 0.002 | [6] -0.007 | [7] -0.049 | [8] 0.001 | [9] 0.036

PEF1 (UniProt Q9UBV8)
inactive: erlotinib -0.053 | [1] 0.108 | [2] 0.079 | [3] -0.029 | [4] 0.134 | [5] -0.064 | [6] 0.109 | [7] 0.035 | [8] -0.008 | [9] -0.069

PPP2R5A (UniProt Q15172)
UniProt Q15172, sequence (Q15172 whole entry, looked up): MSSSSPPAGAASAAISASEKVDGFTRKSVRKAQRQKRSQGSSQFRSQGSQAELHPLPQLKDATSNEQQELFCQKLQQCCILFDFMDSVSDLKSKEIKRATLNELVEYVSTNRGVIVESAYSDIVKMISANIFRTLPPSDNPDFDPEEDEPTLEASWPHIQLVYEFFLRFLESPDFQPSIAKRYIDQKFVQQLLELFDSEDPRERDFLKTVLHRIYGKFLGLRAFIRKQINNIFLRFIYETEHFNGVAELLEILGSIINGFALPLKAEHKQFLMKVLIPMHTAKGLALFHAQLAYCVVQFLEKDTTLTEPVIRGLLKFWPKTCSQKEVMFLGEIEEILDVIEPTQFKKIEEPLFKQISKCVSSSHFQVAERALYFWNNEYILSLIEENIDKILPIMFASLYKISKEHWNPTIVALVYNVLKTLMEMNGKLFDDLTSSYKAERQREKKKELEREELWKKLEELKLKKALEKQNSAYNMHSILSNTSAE
inactive: erlotinib 0.011 | [1] 0.098 | [2] 0.009 | [3] -0.022 | [4] 0.018 | [5] 0.055 | [6] 0.078 | [7] 0.017 | [8] 0 | [9] -0.015

PSMD13 (UniProt Q9UNM6)
UniProt Q9UNM6, sequence (Q9UNM6 whole entry, looked up): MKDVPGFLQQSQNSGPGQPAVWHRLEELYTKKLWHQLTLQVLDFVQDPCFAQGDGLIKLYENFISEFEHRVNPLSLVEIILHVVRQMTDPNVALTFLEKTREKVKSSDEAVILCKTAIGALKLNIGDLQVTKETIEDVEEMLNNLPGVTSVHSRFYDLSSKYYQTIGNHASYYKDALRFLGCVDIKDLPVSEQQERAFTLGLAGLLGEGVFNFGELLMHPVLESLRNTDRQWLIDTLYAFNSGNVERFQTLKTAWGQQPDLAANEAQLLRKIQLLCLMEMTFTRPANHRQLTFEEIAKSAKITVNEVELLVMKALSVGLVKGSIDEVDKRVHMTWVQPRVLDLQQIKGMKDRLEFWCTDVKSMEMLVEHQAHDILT
inactive: erlotinib -0.091 | [1] -0.026 | [2] -0.076 | [3] 0.002 | [4] -0.02 | [5] 0.013 | [6] -0.002 | [7] 0.044 | [8] -0.008 | [9] -0.069

PELO (UniProt Q9BRX2)
UniProt Q9BRX2, sequence (Q9BRX2 whole entry, looked up): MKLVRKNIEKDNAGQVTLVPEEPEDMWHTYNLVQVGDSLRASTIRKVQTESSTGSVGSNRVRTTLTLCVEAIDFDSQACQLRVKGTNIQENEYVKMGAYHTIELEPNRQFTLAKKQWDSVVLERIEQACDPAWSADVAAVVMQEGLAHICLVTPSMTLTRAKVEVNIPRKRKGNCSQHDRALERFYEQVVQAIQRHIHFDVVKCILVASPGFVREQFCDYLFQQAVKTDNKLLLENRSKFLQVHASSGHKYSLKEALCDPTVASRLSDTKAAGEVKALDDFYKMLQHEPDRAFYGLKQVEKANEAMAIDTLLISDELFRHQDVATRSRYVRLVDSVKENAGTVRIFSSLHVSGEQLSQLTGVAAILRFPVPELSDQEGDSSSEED
inactive: erlotinib 0.153 | [1] 0.017 | [2] -0.108 | [3] 0.074 | [4] 0.105 | [5] -0.104 | [6] 0.079 | [7] 0.021 | [8] -0.097 | [9] -0.058
